Screens (PubChem)
SW480 rereplic: inducers of DNA re-replication in SW480 colon cancer cells. SW480 DNA re-replication, Hoechst DNA content imaging, 48 h. Potency, µM (titrated, usually from 46.1 µM), for the others: top-dose re-replication activation, actives largely listed as activators. actives 1.8% (n = 340,000). AID 624297; note: potency is the fitted concentration of half-maximal effect; % of control where 0% means no effect; nearly all actives have a fitted effect of over 55% in size
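250 cells/well; 23 nL cpd via pin tool; 48 hr, 37 C, 5% CO2; Hoechst 40 min; imager read of total nuclear intensity, ex 405/em 500-530 nm.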
BCR signal inh: inhibitors of chronic active B-cell receptor signaling | ABC-DLBCL IkBa-CBG/CBR reporter, luminescence ratio, 4 h | Potency, µM (titrated, usually from 46.1 µM), inactives show at the top dose activity change, negative = inhibition, most hits filed as inhibitors | actives 0.05% (n = 340,000) | AID 493014; active = well fitted inhibition curve with a large enough effect in the signal ratio, with a control signal flat, not every such curve was filed as active; inconclusive = small, poorly fitted or top-dose-only effect, or effect the other way, or a change in a side signal; the % refers to the signal ratio;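 note: potency is the fitted concentration of half-maximal effect; plate controls were basal doxycycline-induced cells for no effect and cells given 10 µM MG132 for full effect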
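Doxycycline induced both beetle luciferases in TMD8 lymphoma cells; IKK-driven degradation limits the IkappaBalpha-fused green signal, while red luminescence normalises for cell number and nonspecific effects. Compounds tested up to 46 uM, 4 hrs.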
Giardia kill: kills Giardia lamblia; Giardia lamblia trophozoite viability; activity change, % at 7.66 µM, hits read low; actives 0.15% (n = 340,000); AID 540267; in the data active = activity change below about -80%; inconclusive = between about -30% and that limit;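 note: parasites exposed to compound for two days anaerobically before the ATP read; % is set by controls: 0 for no effect and ±100 for the full control effect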
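Killing of trophozoites was scored by loss of ATP luminescence after a 48 hrs anaerobic exposure to compounds at 37 deg C, using 100 cells per well.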
RORgamma inh: ROR gamma (mouse) transcription inhibition | P51450 | Drosophila S2 Gal4-RORgamma UAS-luciferase reporter, 20 h | Potency, µM (titrated, usually from 53.6 µM), for inactives: at the top dose activity change, negative = inhibition, actives largely listed as inhibitors | actives 5.4% (n = 310,000) | AID 2551; note: potency is the fitted concentration of half-maximal effect; % is set by controls: 0 for no effect and ±100 for the full control effect; nearly all actives have a fitted effect of over 60% in size
Target sequence (P51450 whole entry, looked up, the tested form may be a part): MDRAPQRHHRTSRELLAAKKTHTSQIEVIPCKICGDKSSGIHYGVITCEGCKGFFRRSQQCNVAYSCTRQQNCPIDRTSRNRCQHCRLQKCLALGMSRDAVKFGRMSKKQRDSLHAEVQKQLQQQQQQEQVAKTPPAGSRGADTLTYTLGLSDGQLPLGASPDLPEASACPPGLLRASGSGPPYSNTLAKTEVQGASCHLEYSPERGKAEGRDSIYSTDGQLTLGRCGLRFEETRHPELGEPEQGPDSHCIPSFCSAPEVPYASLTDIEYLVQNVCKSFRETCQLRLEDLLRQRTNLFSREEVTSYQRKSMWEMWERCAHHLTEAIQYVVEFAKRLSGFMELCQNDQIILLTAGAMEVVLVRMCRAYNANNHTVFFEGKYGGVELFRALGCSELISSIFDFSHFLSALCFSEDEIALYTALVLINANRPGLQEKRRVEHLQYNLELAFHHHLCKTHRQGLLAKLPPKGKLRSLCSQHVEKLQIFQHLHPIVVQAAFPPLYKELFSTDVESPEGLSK
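Drosophila S2 cells stably expressing Gal4-DBD/mouse RORγ fusion under metallothionein promoter plus UAS-luciferase; compound 1 h, then 700 uM CuSO4 induction for 20 h at ambient temperature; inhibition read as reduced luminescence.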
VP16 counter: inhibits Gal4-VP16 luciferase reporter, ROR gamma counter-screen; Drosophila S2 Gal4-VP16 UAS-luciferase, luminescence, 20 h; Potency, µM (highest dose often 53.6 µM), inactives show at the top dose activity, negative = inhibition, usual class: inhibitors; actives 3.5% (n = 310,000);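 note: Gal4-VP16 expression switched on by copper sulfate through the metallothionein promoter; potency is the fitted concentration of half-maximal effect; % is set by controls: 0 for no effect and ±100 for the full control effect; nearly all actives have a fitted effect of over 50% in size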
MCF10A rerep: inducers of DNA re-replication in MCF 10A breast cells; MCF 10A DNA re-replication, Hoechst nuclear intensity, 48 h; Potency, µM (top dose mostly 46.1 µM), without a hit: top-dose activity, positive = re-replication, usual class: activators; actives 2.9% (n = 350,000); AID 624296; note: potency is the fitted concentration of half-maximal effect; % of control where 0% means no effect; nearly all actives have a fitted effect of over 50% in size
Numbers without * were called inactive; ? = inconclusive; . = no result given; [ ] = dose if it differs, or a comment. Only some compounds are listed: those with a hit (about 8.3% of all), similar ones and a draw of the others. Unless noted, calls come from the whole dose curve; as a rule, active = well fitted curve in the direction sought with a large enough effect; inconclusive = small, poorly fitted or top-dose-only effect, or another doubt; inactive = no such curve, though single readings can be large; an effect the other way counts as inactive or inconclusive.

SMILES	SW480 rereplic	BCR signal inh	Giardia kill	RORgamma inh	VP16 counter	MCF10A rerep
COc1ccc(-c2c[n+]3c(n2-c2ccc(C)cc2)CCCCC3)cc1	11%	?	5	-61%	11µM*	-3%
N#C/C(=C\c1ccccc1)C(=O)N(c1ccccn1)C1CCCCC1	-7%	5%	14	2.8µM*	?	?
Cc1ccc(C)c(OCc2ccc(C(=O)N3N=C(C(F)F)CC3(O)C(F)F)o2)c1 (centres undefined)	16%	-8%	-17	-25%	?	?
O=[N+]([O-])c1ccc(Sc2ccccc2)nc1	0%	6%	22	1%	1%	0%
O=[N+]([O-])c1ccc(-c2ccn[nH]2)o1	5%	0%	-85*	?	1%	?
O=c1c(-c2nc3ccccc3s2)cccn1Cc1ccccc1	12µM*	?	5	-10%	0%	5.2µM*
CCOc1ccc(NC(=S)NCc2nc3ccccc3[nH]2)cc1	-17%	5%	?	?	11%	17%
Cc1ccc2c(c1)[C@H]1[C@H](CO2)[C@H](c2ccccc2)[C@]2(C)C(=O)Nc3ccc(F)cc3C(=O)N12	5.8µM*	.	-11	.	.	3.3µM*
CCOC(=O)C1(CCCc2ccccc2)CCN(C2CCN(C(C)=O)CC2)CC1	0%	2%	6	-10%	0%	2%
Cc1[nH][nH]c(=O)c1C(c1ccc(-c2cccc(Cl)c2)o1)c1c(C)[nH][nH]c1=O	0%	?	-1	-19%	-17%	18µM*
CCN(CC(=O)NCc1cccs1)S(=O)(=O)c1ccc(C(C)C)cc1	14%	1%	-11	39%	14%	16%
O=C(CCCc1nc2ccccc2s1)N1CCN(c2ccccc2)CC1	-2%	0%	59	0%	4µM*	2%
Cc1cccc(-n2nc([N+](=O)[O-])c(=NCc3cccnc3)n2O)c1	-5%	20%	-88*	?	-9%	4%
O=C1CC(C(=O)N2CCC(N3CCC(C(=O)NC4CC4)CC3)CC2)c2ccccc21 (centres undefined)	0%	1%	-1	5%	-3%	0%
Nn1c(SCC(=O)NCCc2ccc(F)cc2)nnc1C1CCCCC1	-14%	-1%	-1	.	.	-2%
COc1ccc(-c2nc(-c3ccccn3)nc(N3CCN(C)CC3)c2C#N)cc1	-26%	-4%	4	1.4µM*	-7%	0%
O=c1cnc2cnc(Oc3ccccc3)nc2n1Cc1cccs1	.	.	.	-19%	20%	.
O=C(Nc1ccc2ccccc2n1)c1ccccc1Cl	2%	?	-7	13µM*	?	-1%
O=C(Cn1ncc(Cl)c(Cl)c1=O)NC1CCS(=O)(=O)C1 (centres undefined)	?	9%	?	-4%	18%	?
Cc1ccc(OCC(O)Cn2c3ccccc3c3ccccc32)cc1 (centres undefined)	?	13%	4	11%	-22%	8%
CC(NC(=O)c1cc(COc2ccc3ncccc3c2)on1)c1ccc(F)cc1 (centres undefined)	2%	5%	5	?	7.1µM*	7%
Cc1ccccc1NC(=O)CN1C(=O)S/C(=C/c2cccnc2)C1=O	-2%	5%	16	?	-7%	-1%
CC(=O)Oc1ccc(/C=C/c2nc3ccccc3c(=O)o2)cc1	1%	?	4	-43%	?	1%
O=C(/C=C/c1ccncc1)c1ccc(NC(=O)c2ccccc2F)cc1	4.1µM*	?	-7	?	?	3.7µM*
Cc1ccn2cc(-c3cc4ccccc4oc3=O)nc2c1	21%	?	-17	2.5µM*	?	13%
SMILES	SW480 rereplic	BCR signal inh	Giardia kill	RORgamma inh	VP16 counter	MCF10A rerep
COc1ccc(/C=N\NC(=O)c2cc(O)c(O)c(O)c2)cc1COc1ccc(C(=O)OCC(C)C)cc1	-8%	?	?	-8%	-22%	41%
CCOC(=O)C1=C(C)NC2=C(C(=O)CCC2)C1c1cn(Cc2ccc(Cl)cc2Cl)nc1-c1ccccc1 (centres undefined)	2.8µM*	?	18	20%	-13%	?
CC1=C(c2ccccc2)CCC1=O	1%	.	-2	.	.	-4%
COc1ccc2c(c1)C(c1ccccc1)NC(=O)C2 (centres undefined)	-34%	3%	2	.	.	10%
Cc1cc(C)c(C)c(/C=C(/C#N)C(N)=S)c1C	?	0%	-7	6.3µM*	16µM*	?
CC(C)c1ccc(NC(=O)c2ccc(Br)o2)cc1	4%	?	0	-41%	-12%	27%
CC(C)Oc1ccc(C(=O)/C=C2/C(=O)Nc3ccccc32)cc1	?	?	-13	10µM*	?	?
CNC(=S)Nc1cc(OC)ccc1OC	-1%	?	9	11µM*	?	-8%
C=CCOc1c(Br)cc(CNn2c(C)n[nH]c2=S)cc1OCC	-7%	-20%	-18	?	?	13%
O=C(NNC(=S)NC(=O)c1ccccc1)c1cccc([N+](=O)[O-])c1	3%	?	-17	7.9µM*	11µM*	-2%
CCCCCN=c1ccn(Cc2ccccc2)c2ccccc12	.	.	.	16µM*	-5%	.
CC(=O)c1ccc(S(=O)(=O)N2CCn3cccc3C2c2ccc(F)c(F)c2)cc1 (centres undefined)	.	8%	.	.	.	.
C=Cc1ccccc1Cl	.	.	.	-1%	-1%	.
CCC(C)c1ccc(NC(=S)NCCn2cc(Br)cn2)cc1 (centres undefined)	-1%	?	2	2.2µM*	11µM*	0%
O=C(NC(=S)NC1CCCCC1)c1ccccc1	-2%	-18%	-5	5µM*	7.1µM*	13%
O=C1OCCN1C(=O)[C@H]1[C@H](c2ccc(Cl)cc2)C(c2ccc(F)cc2)=NN1c1ccccc1	?	?	-3	13%	-6%	3.7µM*
O=c1c2ccccc2[nH]c(=S)n1Cc1ccccc1	-6%	-2%	12	4µM*	5µM*	-9%
COc1cc(-c2nc3ccc(N4CCN(C)CC4)cc3[nH]2)cc(OC)c1OC	2%	15%	-4	7.1µM*	?	?
CCCCNc1cccc2c1S(=O)(=O)N(CCCC)CC(COCc1ccccc1)O2 (centres undefined)	-60%	.	-17	.	.	-11%
